Records with an inconclusive call do not appear. A number with no mark means an inactive call. Activity calls are given as the source filed them. Calls come from the whole dose curve; as a rule, active = well fitted cell-killing curve with a large enough effect; inconclusive = small, poorly fitted or top-dose-only effect; inactive = flat fitted curve, though single readings scatter.
Assay: Quantitative highthroughput screen to assess conditional lethalithy of P12 Ichikawa cells grown in Human Plasma-Like Medium with dialyzed fetal bovine serum (HPLM+ds) (AID 1963879); note: nearly all actives have a fitted effect of over 35% in size
Details: ATP luminescence, 48 h; Potency: viability; series mostly up to 45.8 µM; viability: at the top concentration
Description: Assay Provider: Jason Cantor Ph.D.
Department of Biochemistry
University of Wisconsin-Madison, Madison, WI, USA
Chemical screening studies have identified drug sensitivities across hundreds of cancer cell lines but most putative therapeutics fail to translate. Discovery and development of drug candidates in models that more accurately reflect nutrient levels in human blood is a major challenge. Here we performed high-throughput screens in conventional versus Human Plasma-Like Medium (HPLM) to identify compounds that were "missed" when screening using the artificial culture condition. Sets of conditional anticancer compounds spanned phases of clinical development and included non-oncology drugs were assessed. […] We also traced conditional phenotypes for several chemotherapeutics to availability of HPLM-specific metabolites and confirmed others for compounds whose reported targets are encoded by nonessential genes. Our findings establish generalizable strategies for exploiting conditional lethality in HPLM to reveal therapeutic candidates and mechanisms of action in cancer cells.
Described herein are the results of each viability screens against three cell lines: NOMO1 (an acute myeloid leukemia cell line); P12-Ichikawa (a T-cell acute lymphoblastic leukemia); and SEM (a B-cell ALL). Each assay was screened using 3 different cell culture media: homemade human plasma-Like medium with 10% dialyzed fetal bovine serum (HPLM+ds); RPMI1640 with 10% untreated FBS and 5mM glucose (RPMI+s); and RPMI1640 with 10% dialyzed fetal bovine serum and 5 mM glucose (RPMI+ds).
PROTOCOL TABLE (as described by Inglese J, Shamu CE and Guy RK. 2007)
SEQUENCE No. (e.g., 1, 2, 3, etc.); […] (e.g., Cells, Incubation, Reagent, etc.); VALUE and DESCRIPTION.
1; Cells; 5 uL; white, solid bottom 1536-well Greiner assay plate.
2; Compounds; 23 nL; Kalypsis pin tool (Wako USA) equipped with a 1536-well pin head to transfer to the assay plates.
3; Incubation; 48 hours; 37C incubation.
4; Reagent; 3 uL; CellTiter Glo (Promega).
5; Incubation; 5 min, room temperature
6; Detection; Luminescence, Viewlux PerkinElmer.
NOTES (numbers refer to Sequence numbers above)
1. Briefly, 5 ul of cell reagent was dispensed using a Multidrop Combi Dispenser. The NOMO1 and SEM cells were plated at 500 cells/well and the P12-Ichikawa line at 1000 cells/well.
2. After seeding the cells, 23 nL of MIPE 4.1 library compounds (in DMSO) were added to each plate using a Kalypsys 1536 Pintool dispenser. Bortezomib at final concentration of […] and DMSO were added to each plate as positive and negative controls respectively. For each screen, MIPE 4.1 compounds were added over an eleven-point concentration range […] in 3-fold dilutions.
3. Each plate was covered with a stainless steel gasketed lid to prevent evaporation and incubated for 48 hour at 37C, 95% relative humidity, and 5% CO2.
4-5. Three microliter CellTilter-GloTM luminescent substrate mix (Promega) reagent was added to the assay plate and incubated at room temperature for 5 min.
6. The luminescence signal was measured using a ViewLux (PerkinElmer) multiplate reader with a 2 second exposure time per plate. Data for each compound were normalized as percent viability such that measurements for DMSO and the empty well controls in each plate were defined as 100% and 0%, respectively.
Potency is the fitted concentration of half-maximal effect.

Structure (SMILES) | Potency | viability
CC=C(C)C(=O)O[C@H]1C(C)=C2[C@@H]3OC(=O)[C@@](C)(O)[C@@]3(O)[C@@H](OC(=O)CCC)C[C@](C)(OC(C)=O)[C@@H]2[C@@H]1OC(=O)CCCCCCC | 118 nM (active) | 
CC(C)c1cccc(C(C)C)c1O |  | 101%
CC(=O)O[C@@]12CO[C@H]1C[C@H](O)[C@@]1(C)C(=O)[C@H](O)C3=C(C)[C@@H](O)C[C@@](O)([C@@H](OC(=O)c4ccccc4)[C@@H]21)C3(C)C | 10500 nM (active) | 
COc1ccc2c(c1)[C@]13CCCCC1C(C2)N(C)CC3 (stereo not given in full) |  | 93.9%
CN1C(=O)COc2c(C(=O)NC3CN4CCC3CC4)cc(Cl)cc21 (stereo not given) |  | 112%
COC1=C[C@@H]2[C@@H]3Cc4ccc(OC)c(O)c4[C@]2(CCN3C)CC1=O |  | 94.2%
C[C@H]1CCCC=CC2C[C@H](O)C[C@@H]2[C@H](O)C=CC(=O)O1 (stereo not given in full) | 37.2 nM (active) | 
CC(C)(O)C(=O)Nc1ccc([N+](=O)[O-])c(C(F)(F)F)c1 | 8330 nM (active) | 
NC1CC1c1ccccc1 (stereo not given) |  | 100%
CSCC[C@@H](NC(=O)[C@@H](Cc1ccccc1)NC(=O)CNC(=O)CNC(=O)[C@@H](N)Cc1ccc(O)cc1)C(=O)O |  | 106%
O=C(N[C@@H](COc1ccc2[nH]c(=O)[nH]c2c1)c1ccccc1)c1cccn(Cc2ccc(F)c(F)c2)c1=O | 5260 nM (active) | 
CC(C)[C@]12O[C@@H]1[C@@H]1O[C@]13[C@]1(O[C@H]1C[C@@H]1C4=C(CC[C@@]13C)C(=O)OC4)[C@H]2O | 1.2 nM (active) | 
CCc1c(C(=O)C(N)=O)c2c(OCC(=O)O)cccc2n1Cc1ccccc1 |  | 98.5%
CN[C@@H]1Cc2cccc3[nH]c(=O)n(c23)C1 |  | 101%
CCN1C[C@]2(OC(=O)c3ccccc3NC(C)=O)CC[C@H](OC)[C@@]34[C@H]5CC6[C@@H](OC)C[C@](O)(C(C[C@@H]23)[C@@H]14)[C@@]5(O)[C@@H]6OC |  | 98.5%
CC1=C2C[C@@H]3[C@@H](CC=C4C[C@@H](O)CC[C@@]43C)[C@@H]2CC[C@]12O[C@H]1C[C@H](C)CN[C@H]1[C@H]2C |  | 94.6%
Cc1cccc(C)c1NC(=O)CN1CCCC1=O |  | 99.4%
C[C@@H]1[C@@H](C(=O)C[C@H]2O[C@@H]3O[C@]4(C)CC[C@@H]5[C@H](C)CC[C@@H]([C@H]2C)[C@@]35OO4)O[C@@H]2O[C@]3(C)CC[C@H]4[C@H](C)CC[C@@H]1[C@@]24OO3 | 23500 nM (active) | 
O=[N+]([O-])c1ncc[nH]1 |  | 99.5%
COCC1(CO)C(=O)C2CCN1CC2 (stereo not given) | 11800 nM (active) | 

Structure (SMILES) | Potency | viability
CC[C@@]1(O)C(=O)OCc2c1cc1n(c2=O)Cc2cc3ccccc3nc2-1 | 29.6 nM (active) | 
CC(C)(C)c1cc(C=C(C#N)C#N)cc(Br)c1O |  | 90.6%
CCOP(=O)(OCC)C(C)NC(=O)N(CCCl)N=O (stereo not given) |  | 110%
O=C(O)c1nn(Cc2ccc(Cl)cc2Cl)c2ccccc12 |  | 101%
CC(C)(C)[C@]1(O)C[C@@H]2OC(=O)C[C@@]23C(=O)O[C@@H]2OC(=O)[C@H](O)C213 (stereo not given in full) |  | 97.7%
Cn1c(CCCC(=O)O)nc2cc(N(CCCl)CCCl)ccc21 |  | 91.6%
CC(=O)Nc1ccc(OC[C@](C)(O)C(=O)Nc2ccc([N+](=O)[O-])c(C(F)(F)F)c2)cc1 |  | 96.5%
O=C(NCC1CCOCC1)c1cnc(Nc2ccc(Cl)cc2Cl)nc1C(F)(F)F |  | 105%
C[C@@]12OC(=O)[C@]1([C@@H](O)[C@@H]1C=CCCC1)NC(=O)[C@H]2CCCl | 235 nM (active) | 
C#C[C@]1(O)C=C[C@@H]2[C@@H]3CCC4=CC(=O)CC[C@@H]4[C@H]3CC[C@@]21CC |  | 99.4%
NCC1(CC(=O)O)CCCCC1 |  | 99.8%
Cc1cc(SCc2sc(-c3ccc(C(F)(F)F)c(F)c3)nc2C)ccc1OCC(=O)O |  | 96.2%
CN1CCN(c2ccc([N+](=O)[O-])c3no[n+]([O-])c23)CC1 |  | 90.8%
COC[C@H]1OC(=O)c2coc3c2[C@@]1(C)C1=C(C3=O)C2CCC(=O)[C@@]2(C)C[C@H]1OC(C)=O (stereo not given in full) |  | 99%
C[C@@H]1O[C@@H](O[C@@H]2C=C3CC[C@@H]4[C@@H](CC[C@]5(C)[C@H](c6ccc(=O)oc6)CC[C@@]45O)[C@@]3(C)CC2)[C@H](O)[C@H](O)[C@H]1O | 20.9 nM (active) | 
CC(O)=C(C#N)C(=O)Nc1cc(Br)ccc1Br |  | 101%
Clc1ccccc1C(c1ccccc1)(c1ccccc1)n1cccn1 |  | 102%
C=C[C@@H]1CN2CCC1C[C@@H]2[C@@H](O)c1ccnc2ccccc12 (stereo not given in full) |  | 92.5%
C[C@H]([C@H](O)CCC(C)(C)O)[C@H]1CC[C@@]2(O)C3=CC(=O)[C@@H]4C[C@@H](O)[C@@H](O)C[C@]4(C)[C@@H]3CC[C@]12C |  | 102%
C[C@@H]1[C@@H](CC(C[C@H]2O[C@@H]3O[C@]4(C)CC[C@@H]5[C@H](C)CC[C@@H]([C@H]2C)[C@@]35OO4)C[S+](=O)([O-])c2ccc(COC(=O)N(C)C)cc2)O[C@@H]2O[C@]3(C)CC[C@H]4[C@H](C)CC[C@@H]1[C@@]24OO3 (stereo not given in full) | 3320 nM (active) | 

Source: PubChem BioAssay (NCATS)
